Reference: PubChem BioAssay (Tox21)
Where “and” joins values, the source holds several entries; their conditions need not be identical. Identical values can stand only once. Results filed as inconclusive are left out. A call without a number means that no potency is given here. A structure can be active in one record and inactive in another. Calls of active or inactive are those of the source. Unless noted, calls come from the whole dose curve.

molecular target: Nuclear receptor subfamily 1 group I member 2 (Rattus norvegicus) (UniProt Q9R1A7); assay: Rat pregnane X receptor (rPXR) activation by small molecules, qHTS assay (AID 1346983; active = well fitted curve in the direction sought with a large enough effect in the repeat runs; an effect the other way counts as inactive or inconclusive; note: nearly all actives have a fitted effect of over 20% in size); details: rPXR luciferase reporter cells, One-Glo luminescence, 24 h; stronger effect = higher value
In short: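 Luminescent readout (One-Glo luciferase, 30 min room temperature) followed 24 hr compound treatment at 37 C of rPXR cells plated 2,000 per well and preincubated 5hr; qHTS format with compounds delivered in DMSO.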

Chain of Nuclear receptor subfamily 1 group I member 2 (Rattus norvegicus) (Q9R1A7 whole entry, looked up): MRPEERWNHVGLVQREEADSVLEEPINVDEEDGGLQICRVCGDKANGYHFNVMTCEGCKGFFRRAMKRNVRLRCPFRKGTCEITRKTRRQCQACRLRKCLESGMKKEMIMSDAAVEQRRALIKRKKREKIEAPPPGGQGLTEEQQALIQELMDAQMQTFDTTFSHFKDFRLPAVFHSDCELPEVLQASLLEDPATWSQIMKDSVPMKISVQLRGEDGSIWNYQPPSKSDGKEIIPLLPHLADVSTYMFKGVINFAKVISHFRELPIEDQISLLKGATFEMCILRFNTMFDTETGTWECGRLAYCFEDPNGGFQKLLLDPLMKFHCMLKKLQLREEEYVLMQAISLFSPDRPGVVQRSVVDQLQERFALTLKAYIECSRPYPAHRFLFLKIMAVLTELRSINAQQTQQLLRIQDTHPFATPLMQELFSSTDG

| SMILES | max activation |
| --- | --- |
| C[C@]12CCC(=O)C=C1CC[C@@H]1[C@@H]2CC[C@]2(C)C(=O)CC[C@@H]12 | -1.07% (inactive) |
| CC(=O)[O][Hg][c]1ccccc1 | -23.3% (inactive) |
| CN(C)[C@@H]1C(=O)C(C(N)=O)=C(O)[C@@]2(O)C(=O)C3=C(O)c4c(O)cccc4[C@@](C)(O)[C@H]3[C@H](O)[C@@H]12 | -4.55% (inactive) and -1.55% (inactive) |
| O=C(O)C(Cl)(Cl)Cl | -1.14% (inactive) |
| O=C(O)C(Cl)Cl | -1.74% (inactive) |
| CCOP(=S)(OCC)Oc1ccc2c(C)c(Cl)c(=O)oc2c1 | 9.05% (inactive) |
| C1CCC(NC2CCCCC2)CC1 | -0.555% (inactive) |
| O=c1[nH]c(=O)n(Cl)c(=O)n1Cl | 0.0078% (inactive) |
| CCNc1nc(Cl)nc(NCC)n1 | -2% (inactive) |
| Oc1ccccc1-c1ccccc1 | -1.27% (inactive) |
| OCCOc1ccccc1 | -2.05% (inactive) |
| COP(=O)(OC)OC=C(Cl)Cl | 0.647% (inactive) |
| COCC(=O)N(c1c(C)cccc1C)C(C)C(=O)OC (centres undefined) | 0.174% (inactive) |

molecular target: Nuclear receptor subfamily 1 group I member 2 (Homo sapiens) (UniProt O75469); assay: CYP3A4 induction through human pregnane X receptor (PXR) by small molecules, qHTS assay (AID 1346984; active = well fitted curve in the direction sought with a large enough effect in the repeat runs; an effect the other way counts as inactive or inconclusive; note: nearly all actives have a fitted effect of over 40% in size); details: DPX-2 HepG2 PXR, CYP3A4-luciferin luminescence, 24 h; series mostly up to 46.1 µM; activation: at the top concentration
In short: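 After 24 h at 37C with compound, DPX-2 cells (HepG2, co-transfected PXR response element and CYP3A4 promoter-luciferase) got 3uM final P450-Glo Luciferin-IPA for 3 h; One-Glo luminescence followed.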

| SMILES | activation | outcome |
| --- | --- | --- |
| C[C@]12CCC(=O)C=C1CC[C@@H]1[C@@H]2CC[C@]2(C)C(=O)CC[C@@H]12 | 18.2% (inactive) |  |
| CC(=O)[O][Hg][c]1ccccc1 | -30.2% (inactive) |  |
| C=CCOC(Cn1ccnc1)c1ccc(Cl)cc1Cl (centres undefined) | -19% (inactive) |  |
| CN(C)[C@@H]1C(=O)C(C(N)=O)=C(O)[C@@]2(O)C(=O)C3=C(O)c4c(O)cccc4[C@@](C)(O)[C@H]3[C@H](O)[C@@H]12 |  | inactive |
| O=C(O)C(Cl)(Cl)Cl | -4.39% (inactive) |  |
| O=C(O)C(Cl)Cl | -9.37% (inactive) |  |
| CCOP(=S)(OCC)Oc1ccc2c(C)c(Cl)c(=O)oc2c1 | -15.2% (inactive) |  |
| C1CCC(NC2CCCCC2)CC1 | 0.785% (inactive) |  |
| O=c1[nH]c(=O)n(Cl)c(=O)n1Cl | -4.4% (inactive) |  |
| CCNc1nc(Cl)nc(NCC)n1 | 4.8% (inactive) |  |
| Oc1ccccc1-c1ccccc1 | -0.025% (inactive) |  |
| OCCOc1ccccc1 | -8.18% (inactive) |  |
| COP(=O)(OC)OC=C(Cl)Cl | 10.1% (inactive) |  |
| CCCCCCCCCCCCOS(=O)(=O)O | 6.49% (inactive) |  |

molecular target: Nuclear receptor subfamily 1 group I member 2 (Homo sapiens) (UniProt O75469); assay: Human pregnane X receptor (PXR) activation by small molecules, qHTS assay (AID 1346985; active = well fitted curve in the direction sought with a large enough effect in the repeat runs; an effect the other way counts as inactive or inconclusive; note: nearly all actives have a fitted effect of over 40% in size; note: potency is the fitted concentration of half-maximal effect); details: DPX-2 HepG2 CYP3A4-luciferase, 24 h; series mostly up to 38.3 µM; activation: at the top concentration
In short: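 DPX-2 cells (HepG2 co-transfected with a PXR response element and a CYP3A4-promoter luciferase construct) were seeded at 2,000 per well, rested 5 hr at 37C, then exposed to DMSO-dissolved compounds for 24 hr. Activation was read as luciferase luminescence.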

| SMILES | activation | Potency |
| --- | --- | --- |
| C[C@]12CCC(=O)C=C1CC[C@@H]1[C@@H]2CC[C@]2(C)C(=O)CC[C@@H]12 | 27.2% (inactive) |  |
| CC(=O)[O][Hg][c]1ccccc1 |  | 10 µM (active) |
| CN(C)[C@@H]1C(=O)C(C(N)=O)=C(O)[C@@]2(O)C(=O)C3=C(O)c4c(O)cccc4[C@@](C)(O)[C@H]3[C@H](O)[C@@H]12 |  | inactive |
| O=C(O)C(Cl)(Cl)Cl | 10.8% (inactive) |  |
| O=C(O)C(Cl)Cl | -1.17% (inactive) |  |
| CCOP(=S)(OCC)Oc1ccc2c(C)c(Cl)c(=O)oc2c1 |  | 14.1 µM (active) |
| C1CCC(NC2CCCCC2)CC1 | -4.25% (inactive) |  |
| O=c1[nH]c(=O)n(Cl)c(=O)n1Cl | 1.52% (inactive) |  |
| CCNc1nc(Cl)nc(NCC)n1 | 8.56% (inactive) |  |
| Oc1ccccc1-c1ccccc1 | 4.33% (inactive) |  |
| OCCOc1ccccc1 | -2.8% (inactive) |  |
| COP(=O)(OC)OC=C(Cl)Cl | 25.6% (inactive) |  |
| CCCCCCCCCCCCOS(=O)(=O)O | 13.3% (inactive) |  |

molecular target: Acetylcholinesterase (Homo sapiens) (UniProt P22303); assay: Acetylcholinesterase (AChE) small molecule antagonists: colormetric cell-based qHTS assay (AID 1347395); details: SH-SY5Y cells AChE activity, colorimetric (Ellman); series mostly up to 115 µM; activity, negative = inhibition: at the top concentration; note: nearly all actives have a fitted effect of over 30% in size; note: potency is the fitted concentration of half-maximal effect
In short: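 SH-SY5Y cells; cpd 30 min 37 C; + DTNB/acetylthiocholine, 90 min 37 C; colorimetric thiocholine read; qHTS.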

Chain of Acetylcholinesterase (Homo sapiens) (P22303 whole entry, looked up): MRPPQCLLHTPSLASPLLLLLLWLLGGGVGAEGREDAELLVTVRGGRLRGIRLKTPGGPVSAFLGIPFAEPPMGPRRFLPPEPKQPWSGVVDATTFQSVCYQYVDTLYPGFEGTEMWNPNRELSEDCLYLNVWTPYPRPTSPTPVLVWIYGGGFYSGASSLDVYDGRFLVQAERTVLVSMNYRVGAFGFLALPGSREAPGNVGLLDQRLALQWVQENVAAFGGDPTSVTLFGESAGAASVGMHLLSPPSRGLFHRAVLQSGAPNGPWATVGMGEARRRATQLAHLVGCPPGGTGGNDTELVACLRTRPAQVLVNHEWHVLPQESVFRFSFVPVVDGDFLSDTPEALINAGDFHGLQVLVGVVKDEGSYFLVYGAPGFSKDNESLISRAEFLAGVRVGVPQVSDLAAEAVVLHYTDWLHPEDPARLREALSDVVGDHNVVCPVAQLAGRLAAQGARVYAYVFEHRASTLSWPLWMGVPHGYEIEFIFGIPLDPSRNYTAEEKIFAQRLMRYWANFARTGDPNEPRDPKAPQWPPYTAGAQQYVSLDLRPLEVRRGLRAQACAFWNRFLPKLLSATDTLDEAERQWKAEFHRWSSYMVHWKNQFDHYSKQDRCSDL

| SMILES | Potency | activity, negative = inhibition |
| --- | --- | --- |
| CCCCCCCCCCCC(=O)O | inactive |  |
| C[C@]12CCC(=O)C=C1CC[C@@H]1[C@@H]2CC[C@]2(C)C(=O)CC[C@@H]12 | inactive |  |
| CC(=O)[O][Hg][c]1ccccc1 | inactive |  |
| C=CCOC(Cn1ccnc1)c1ccc(Cl)cc1Cl (centres undefined) | inactive |  |
| CC(Cl)(Cl)C(=O)O | inactive |  |
| O=C(O)C(Cl)(Cl)Cl | inactive |  |
| Nc1ccc(-c2ccc(N)c(Cl)c2)cc1Cl | inactive |  |
| CCCn1cc[n+](C)c1 | inactive |  |
| O=C(O)CCl | inactive |  |
| O=C(O)C(Cl)Cl | inactive |  |
| CCOP(=S)(OCC)Oc1ccc2c(C)c(Cl)c(=O)oc2c1 | 22.7 µM (active) and 12.6 µM (active) and inactive |  |
| C1CCC(NC2CCCCC2)CC1 | inactive |  |
| O=C(O)c1nc(Cl)ccc1Cl | inactive |  |
| Nc1ccc(Cl)cc1 | inactive |  |
| Cc1cc(-c2ccc(N)c(C)c2)ccc1N | inactive |  |
| O=c1[nH]c(=O)n(Cl)c(=O)n1Cl | inactive |  |
| CCNc1nc(Cl)nc(NCC)n1 | 31.9 µM (active) and inactive |  |
| Oc1ccccc1-c1ccccc1 | inactive |  |
| OCCOc1ccccc1 | inactive |  |
| O=P1(N(CCCl)CCCl)NCCCO1 (centres undefined) | inactive |  |
| COCC(=O)N(c1c(C)cccc1C)C(C)C(=O)OC (centres undefined) | inactive |  |
| Nc1ccc(-c2ccc(N)cc2)cc1 | inactive |  |
| CCCCCCCCCCCCOS(=O)(=O)O | inactive |  |
| CCCC[N+]1(C)CCCCC1 |  | -0.544% (inactive) |

molecular target: Acetylcholinesterase (Homo sapiens) (UniProt P22303); assay: Acetylcholinesterase (AChE) small molecule antagonists: enzyme-based qHTS assay (AID 1347397); details: Potency: AChE enzyme activity inhibition; series mostly up to 115 µM; activity change, negative = inhibition: at the top concentration; note: nearly all actives have a fitted effect of over 55% in size; note: potency is the fitted concentration of half-maximal effect
In short: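 Colorimetric DTNB readout of acetylthiocholine hydrolysis, 10 min at room temperature, after 30 min room-temperature exposure of 50 mU/mL recombinant human enzyme to compound; DMSO vehicle control.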

| SMILES | Potency |
| --- | --- |
| CCCCCCCCCCCC(=O)O | inactive |
| C[C@]12CCC(=O)C=C1CC[C@@H]1[C@@H]2CC[C@]2(C)C(=O)CC[C@@H]12 | inactive |
| CC(=O)[O][Hg][c]1ccccc1 | inactive |
| C=CCOC(Cn1ccnc1)c1ccc(Cl)cc1Cl (centres undefined) | inactive |
| CC(Cl)(Cl)C(=O)O | inactive |
| O=C(O)C(Cl)(Cl)Cl | inactive |
| Nc1ccc(-c2ccc(N)c(Cl)c2)cc1Cl | inactive |
| CCCn1cc[n+](C)c1 | inactive |
| O=C(O)CCl | inactive |
| O=C(O)C(Cl)Cl | inactive |
| CCOP(=S)(OCC)Oc1ccc2c(C)c(Cl)c(=O)oc2c1 | 40.4 µM (active) and 71 µM (active) and inactive |
| C1CCC(NC2CCCCC2)CC1 | inactive |
| O=C(O)c1nc(Cl)ccc1Cl | inactive |
| Nc1ccc(Cl)cc1 | inactive |
| Cc1cc(-c2ccc(N)c(C)c2)ccc1N | inactive |
| O=c1[nH]c(=O)n(Cl)c(=O)n1Cl | inactive |
| CCNc1nc(Cl)nc(NCC)n1 | inactive |
| Oc1ccccc1-c1ccccc1 | inactive |
| OCCOc1ccccc1 | inactive |
| COP(=O)(OC)OC=C(Cl)Cl | inactive |
| O=P1(N(CCCl)CCCl)NCCCO1 (centres undefined) | inactive |
| COCC(=O)N(c1c(C)cccc1C)C(C)C(=O)OC (centres undefined) | inactive |
| Nc1ccc(-c2ccc(N)cc2)cc1 | inactive |
| CCCCCCCCCCCCOS(=O)(=O)O | inactive |
| CCCC[N+]1(C)CCCCC1 | inactive |
